# Laboratory results published in PubChem BioAssay AID1903 (Southern Research Specialized Biocontainment Screening …, 2009).
# Where “and” joins values, the source holds several entries; their conditions need not be identical. Identical values can stand only once. Hit rate of the full screen: of about 310,000 compounds, about 1,200 (0.39%) were called active. The list is a sample of the results. Results with a measured potency or affinity are listed apart. Unmarked numbers belong to inactive results. No rule for the calls is given here.
# Molecular target: Large T antigen (Simian virus 40) (UniProt P03070)
# Sequence (P03070 whole entry, looked up): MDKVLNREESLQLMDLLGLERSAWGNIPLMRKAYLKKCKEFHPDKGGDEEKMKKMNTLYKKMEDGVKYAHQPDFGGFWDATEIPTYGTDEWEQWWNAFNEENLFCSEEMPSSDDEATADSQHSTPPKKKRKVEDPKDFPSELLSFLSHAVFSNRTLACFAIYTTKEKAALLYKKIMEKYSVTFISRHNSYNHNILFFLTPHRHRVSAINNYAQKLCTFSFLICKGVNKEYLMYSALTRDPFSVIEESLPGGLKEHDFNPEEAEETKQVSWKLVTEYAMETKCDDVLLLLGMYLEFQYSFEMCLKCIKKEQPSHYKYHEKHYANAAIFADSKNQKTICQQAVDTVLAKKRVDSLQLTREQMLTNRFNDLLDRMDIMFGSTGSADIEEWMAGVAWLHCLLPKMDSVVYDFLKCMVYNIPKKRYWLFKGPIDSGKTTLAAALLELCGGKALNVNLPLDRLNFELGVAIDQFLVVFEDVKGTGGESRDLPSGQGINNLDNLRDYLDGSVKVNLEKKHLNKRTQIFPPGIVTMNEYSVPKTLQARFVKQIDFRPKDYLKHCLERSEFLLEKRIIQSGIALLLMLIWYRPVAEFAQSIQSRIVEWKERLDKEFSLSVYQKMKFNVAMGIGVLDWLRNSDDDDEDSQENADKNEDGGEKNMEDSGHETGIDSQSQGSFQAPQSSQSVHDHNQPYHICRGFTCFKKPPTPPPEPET
# Experiment: TAg ATPase/helicase activity blockers – biochemical (AID 1903)
# Settings: SV40 large T antigen ATPase/helicase inhibition assay; at 20 µM; active compounds read high
row,SMILES,inhibition
1,O=C(COc1ccc(F)cc1)Nc1cc(S(=O)(=O)N2CCCCC2)ccc1N1CCCCC1,16%
2,N#CC1=C2SCN(Cc3ccco3)CN2C(=O)CC1c1cccc2ccccc12 (stereo unspecified),24.4%
3,N#CC1=C2SCN(Cc3ccccc3)CN2C(=O)CC1c1ccccc1F (stereo unspecified),35.3%
4,CCc1ccccc1N1CSC2=C(C#N)C(c3ccccc3F)CC(=O)N2C1 (stereo unspecified),54.3% and 27%
5,N#CC1=C2SCN(Cc3ccco3)CN2C(=O)CC1c1ccccc1F (stereo unspecified),21.6%
6,N#CC1=C2SCN(c3ccccc3)CN2C(=O)CC1c1c(Cl)cccc1Cl (stereo unspecified),33.9%
7,N#CC1=C2SCN(c3ccc(F)cc3)CN2C(=O)CC1c1cccc(F)c1 (stereo unspecified),35.6%
8,COc1ccccc1Nc1nc(NCCO)nc(N)c1[N+](=O)[O-],7.82%
9,COc1ccc(-c2cc(-c3n[nH]c(=S)n3-c3ccccc3OC)[nH]n2)cc1,32.3%
10,O=c1cc(-c2ccccc2)nc(N2CCN(Cc3ccc4c(c3)OCO4)CC2)[nH]1,9.11%
11,O=C(N/N=C/c1cccnc1)c1cccc(N2CCCC2=O)c1,0.45%
12,Cn1cccc1Cc1nnc(SCC(=O)NCCc2ccccc2)n1C,-0.6%
13,COc1ccc(C(=O)N2CCCC(Nc3ccc(F)cc3)C2)c(OC)c1 (stereo unspecified),12%
14,Cc1noc(C)c1C(=O)N1CCCC(Nc2ccc(C(C)C)cc2)C1 (stereo unspecified),-5.88%
15,Cc1ccc(NC2CCCN(C(=O)c3c(C)noc3C)C2)cc1C (stereo unspecified),21.2%
16,COC(=O)c1cccc(C(=O)N2CCCC(Nc3ccc4c(c3)OCCO4)C2)c1 (stereo unspecified),29.8%
17,COc1ccc(OC)c(C(=O)N2CCCC(Nc3ccc(F)cc3)C2)c1 (stereo unspecified),23%
18,COc1ccc(NC2CCCN(C(=O)c3ccc4nc(C)c(C)nc4c3)C2)cc1OC (stereo unspecified),26.4%
19,CC(C)c1ccc(NC2CCCN(C(=O)c3ccco3)C2)cc1 (stereo unspecified),19.6%
20,COc1ccc(NC2CCCN(C(=O)c3ccc4nccnc4c3)C2)cc1OC (stereo unspecified),32.5%
21,COc1ccc(-n2cnc3cc(C(=O)NCC4CCCO4)ccc32)cc1 (stereo unspecified),3.91%

row,SMILES,inhibition
1,CN(C)CCCN(C(=O)c1ccco1)c1nc2ccc(F)cc2s1,7.29%
2,C(=N\N1CCN(c2ccccc2)CC1)/c1ccccc1,8.2%
3,COC(=O)[C@@H]1C[C@H]2CC[C@H](O)C[C@H]2N1Cc1ccc(Cl)cc1,8.58%
4,N#Cc1c(/N=C/c2ccc(-c3ccccc3C(=O)O)o2)sc2c1CCCC2,13.3%
5,CCOC(=O)C1CCN(C(=O)CCNC(=O)c2cc(OC)c(OC)c(OC)c2)CC1,4.64%
6,CCOC(=O)CSc1nnc(NC(=O)c2ccco2)s1,-8%
7,Cc1ccc(N(CC(=O)NCC2CCCO2)C(=O)Cn2nnc(-c3cccs3)n2)cc1 (stereo unspecified),24.6%
8,Cc1ncc(CN2CCC(CO)(Cc3ccccc3)CC2)s1,2.75%
9,COc1ccc(NC2CCCN(C(=O)c3ccncc3)C2)cc1 (stereo unspecified),51.8%
10,COc1ccc(NC2CCCN(C(=O)c3ccc(C(C)=O)cc3)C2)cc1 (stereo unspecified),46.3%
11,O=C(Nc1cccnc1)/C(N=Nc1c(Cl)cccc1Cl)=C(\O)c1ccccc1,0.28%
12,C/C(=N\NC(=O)CC#N)c1cc2ccc(O)cc2oc1=O,21.8%
13,C/C(=N/NC(=O)c1ccncc1)c1cc2ccc(O)cc2oc1=O,12.9%
14,CCc1noc(C)c1C(=O)N1CCN(S(=O)(=O)c2c(C)c(C)cc(C)c2C)CC1,5.1%
15,O=C(O)c1ccccc1C(=O)c1cccc2ccccc12,8.24%
16,O=C(O)CCC(=O)c1cccc2ccccc12,6.26%
17,CS(=O)(=O)N1CCCC(C(=O)N2CCN(c3cccc(Cl)c3)CC2)C1 (stereo unspecified),9.69%
18,COc1ccccc1NC(=S)N(CCCN1CCOCC1)Cc1ccccn1,12.9%
19,Cc1nc2ccc(S(=O)(=O)N3CCCCC3)cc2s1,2.61%
20,CSc1nc2ccc(S(=O)(=O)N3CCCCC3)cc2s1,4.61%
21,COc1ccc(NC(=O)CC2C(=O)N(c3ccc(F)cc3)C(=S)N2NC(=O)c2ccc(Cl)cc2)cc1 (stereo unspecified),8.76%

row,SMILES,inhibition
1,O=C(Nc1ccc(F)cc1)c1ccc2nc[nH]c2c1,7.49%
2,COc1cc(C(=O)Nc2ccc(Nc3ccccc3)cc2)cc(OC)c1OC,12.4%
3,CCCOc1ccc(C(=O)Nc2ccc(N(C)C)cc2)cc1,32%
4,O=C(Nc1ccccc1)c1cccc(N2C(=O)CCC2=O)c1,5.21%
5,COc1cc(C(=O)Nc2ccncc2)cc(OC)c1OC,5.76%
6,O=C(Nc1ccc(Br)cc1)c1cccc(N2C(=O)CCC2=O)c1,7.57%
7,CN(C)c1ccc(NC(=O)c2ccc3nsnc3c2)cc1,18.4%
8,CC(C)Oc1ccc(NC(=O)c2ccncc2)cc1,3.7%
9,COc1ccc(-c2cc(=O)c3cc(OC)c(OC)cc3[nH]2)cc1,3.81%
10,Cc1ccc(/C=C(\NC(=O)c2ccccc2)C(=O)NCC2CCCO2)o1 (stereo unspecified),6.08%
11,O=C(COc1ccc(C(=O)c2ccccc2)cc1)NC1CCCCCC1,-8.94%
12,NC(N)=Nc1nc2ccc(Cl)cc2c(=O)[nH]1,11.5%
13,COc1ccc(NC(=O)/C=C/c2ccc(OC(F)F)cc2)cn1,9.9%
14,COc1ccc(N2CCN(C(=O)CN3C(=O)NC(c4ccc(OC)cc4)(c4ccc(OC)cc4)C3=O)CC2)cc1,6.64%
15,Cc1cc(=O)n(CC=C(Cl)Cl)c2ccccc12,-7.91%
16,NC(=S)NN=C1c2ccccc2-c2ccccc21,7.35%
17,NC(=S)N/N=C/c1ccccc1,13%
18,CC(=O)Nc1ccc(NC(=O)CS(=O)(=O)c2cn(CC(=O)N3CCCC3)c3ccccc23)cc1,14%
19,Cc1ccc(-n2nc(C)c(NC(=O)CCl)c2C)cc1,9.64%
